Out of some 310,000 compounds screened, about 1,000 (0.32%) were called active. The rule behind the calls is not given here. These entries were drawn from the full list. Measured potencies and affinities stand elsewhere.
Assay: Inhibition of PhoP regulon, Salmonella typhi GFP reporter cells, confirmation, 4 h (AID 1850);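 note: 0% = induced wells with vehicle and 100% = uninduced wells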
Conditions: Salmonella Typhi PhoP-promoter GFP reporter, fluorescence, at 50 µM, hits give high values
With `COc1ccc(/C=C/C2=CCN(Cc3ccc(OC)cc3)CC2)cc1` the inhibition was 5.66% (inactive). For `COc1ccc(CN2CC(C(N)=O)Oc3ccccc32)cc1F` (stereo not given), the inhibition was -14.6% (inactive). For `Cc1ccccc1C(=O)Nc1c(C(=O)N2CCCC2)cnn1-c1ccccc1`, the inhibition was -11.9% (inactive). With `CN(C)S(=O)(=O)c1ccc(NC(=O)COC(=O)CC2CC3CCC2C3)cc1` (stereo not given) the inhibition was -11.3% (inactive). In the case of `Cc1ccc(C)n1-c1ccccc1N`, the inhibition is reported as 7.67% (inactive). For `C/C(CC(=O)NC1C2CC3CC(C2)CC1C3)=N\NC(=O)Cc1cccs1` (stereo not given), the inhibition was 5.86% (inactive). In the case of `CC(=O)c1coc2c1cc(O)c1ccccc12`, the inhibition is reported as -10.2% (inactive). For `CC(=O)Oc1c(C)cc(O)c2ccccc12`, the inhibition was -6.69% (inactive). In the case of `COc1ccc2[nH]cc(C(=O)CN3CCCC(C)(C)C3)c2c1`, the inhibition is reported as 12.1% (inactive). With `CCOC(=O)CCNC(=O)Nc1ccc2nc(C)n(Cc3ccccc3Cl)c(=O)c2c1` the inhibition was 12% (inactive). With `CC(=O)N(Cc1cc2cc(C)c(C)cc2n2nnnc12)CC1COCCO1` (stereo not given) the inhibition was -4% (inactive). In the case of `CC(C)N(Cc1nc(-c2ccccc2)no1)C(=O)c1ccc2c(c1)OCO2`, the inhibition is reported as 1.2% (inactive). In the case of `COc1ccc(CCC(=O)NCCOc2ccc(Cl)cc2)cc1`, the inhibition is reported as -4.36% (inactive). With `CN1CCc2nc(SCC(=O)Nc3ccc(OC(F)(F)F)cc3)c(C#N)c(-c3cccs3)c2C1` the inhibition was -3.5% (inactive). For `COc1ccc(NC(=O)CSc2nc3c(c(-c4cccs4)c2C#N)CN(C)CC3)cc1OC`, the inhibition was 0.71% (inactive). With `COc1ccccc1Nc1ccc([N+](=O)[O-])cc1N` the inhibition was 2.25% (inactive). With `CC1CC(C)CN(S(=O)(=O)c2ccc3c(c2)CC(C)N3C(=O)C2CC2)C1` (stereo not given) the inhibition was -20.4% (inactive). In the case of `CCc1ccc(-c2cc(C)no2)cc1S(=O)(=O)N1CCN(c2ccc(OC)cc2)CC1`, the inhibition is reported as -6.02% (inactive). For `O=[N+]([O-])c1ccc(N2CCCC2)c2ncccc12`, the inhibition was -3.29% (inactive). For `O=[N+]([O-])c1cccc2c(N3CCOCC3)ccnc12`, the inhibition was -0.36% (inactive). For `Cc1cc(C)cc(OCC(=O)Nc2cccc(-c3nnc(-c4ccco4)o3)c2)c1`, the inhibition was 3.78% (inactive). With `CCCCNC(=O)O[C@@H]1C[C@H]2CCC(=O)N3CC[C@@H](C1)[C@@H]23` the inhibition was 4.97% (inactive). For `CCC(C)c1ccc(NC(=O)c2[nH]c(C)c(C(C)=O)c2C)cc1` (stereo not given), the inhibition was -9.52% (inactive). In the case of `COc1ccc(C=Nc2ccc3[nH]ncc3c2)c(O)c1`, the inhibition is reported as 0.93% (inactive). For `Cc1ccc(O)c(C=Nc2ccc3[nH]ncc3c2)c1`, the inhibition was -7.82% (inactive). In the case of `CC1=C(C#N)C(c2cccnc2)C2=C(N1)c1ccccc1C2=O` (stereo not given), the inhibition is reported as 1.42% (inactive). For `Cc1cccc(Nc2ccc(NCc3ccccc3)nn2)c1`, the inhibition was 5.48% (inactive). With `Cc1ccc(Nc2ccc(NCc3ccccc3)nn2)cc1C` the inhibition was -4.54% (inactive). In the case of `O=C(O)/C=C/C(=O)N1CCN(c2ccc(F)cc2)CC1`, the inhibition is reported as 2.57% (inactive). In the case of `Cc1c(Cc2ccccc2)c(=O)oc2cc(OCC(=O)N[C@@H](Cc3ccccc3)C(=O)O)ccc12`, the inhibition is reported as 1.41% (inactive). For `C#CCOCCOCCOCCNc1nc(N2CCN(C(=O)[C@H](Cc3cc4ccccc4[nH]3)n3cc(C(N)CC(C)C)nn3)CC2)nc(N2CCN(C(=O)[C@H](CCC(=O)O)n3cc(C(N)[C@H](C)CC)nn3)CC2)n1` (stereo not given in full), the inhibition was -6.17% (inactive). In the case of `C#CCOCCOCCOCCNc1nc(N2CCN(C(=O)[C@H](CCC(=O)O)n3cc(C(N)CC(C)C)nn3)CC2)nc(N2CCN(C(=O)[C@H](Cc3cc4ccccc4[nH]3)n3cc(C(N)CC(C)C)nn3)CC2)n1` (stereo not given in full), the inhibition is reported as -7.76% (inactive). For `C#CCOCCOCCOCCNc1nc(N2CCOCC2)nc(N2CCN(C(=O)[C@H](Cc3cc4ccccc4[nH]3)n3cc([C@@H](N)CC(C)C)nn3)CC2)n1`, the inhibition was 7.58% (inactive). For `C#CCOCCOCCOCCNc1nc(N2CCN(C(=O)C(Cc3cc4ccccc4[nH]3)n3cc(C(N)C(C)CC)nn3)CC2)nc(N2CCN(C(=O)C(Cc3cc4ccccc4[nH]3)n3cc(C(N)C(C)CC)nn3)CC2)n1` (stereo not given), the inhibition was 37.5% (inactive). In the case of `CN(C)C(=S)Nc1ccc(Cc2ccncc2)cc1`, the inhibition is reported as -0.62% (inactive). With `CCN(Cc1ccccc1)C(=O)c1cccc(S(=O)(=O)N2CCN(c3ccccc3)CC2)c1` the inhibition was 1.18% (inactive). In the case of `COCCCN1CN(S(=O)(=O)c2ccc(C)cc2C)c2nc3ccccc3nc21`, the inhibition is reported as 6.06% (inactive). For `COCCCNC(=O)c1ccccc1N(Cc1ccccc1)S(=O)(=O)c1ccccc1`, the inhibition was -7.24% (inactive). With `N=c1c2c(n(Cc3ccc(F)cc3)c3c1CCC3)CCC2` the inhibition was -1.84% (inactive). With `N=c1c2c(n(Cc3ccc([N+](=O)[O-])cc3)c3c1CCC3)CCCC2` the inhibition was -1.87% (inactive). In the case of `N=c1c2c(n(Cc3ccc(Br)cc3)c3c1CCC3)CCCC2`, the inhibition is reported as -4.26% (inactive). With `CCn1c2c(c(=N)c3c1CCC3)CCCC2` the inhibition was 8.7% (inactive). For `N=c1c2c(n(Cc3ccc(F)cc3)c3c1CCC3)CCCC2`, the inhibition was 5.47% (inactive). In the case of `Clc1cccc(CN2CCCCCC2)c1`, the inhibition is reported as -6.25% (inactive). For `N=c1ccn(Cc2ccc(Cl)cc2Cl)cc1`, the inhibition was 22.8% (inactive). For `N=c1c2c(n(Cc3ccccc3)c3c1CCC3)CCC2`, the inhibition was -2.77% (inactive). In the case of `COc1ccc(N2CCN(S(=O)(=O)CCNC(=O)/C=C/c3ccc4c(c3)OCO4)CC2)cc1`, the inhibition is reported as -1.81% (inactive). With `CC(C)NC(=O)C(=O)NCc1ccccn1` the inhibition was 15.4% (inactive). For `CN(CCn1ccnc1)Cc1cn(Cc2ccccc2)nc1-c1ccc2c(c1)OCO2`, the inhibition was 8.95% (inactive). With `CCCn1c(=O)c(C(=O)NCCc2ccc(OC)c(OC)c2)c(O)c2ccccc21` the inhibition was 3.2% (inactive). In the case of `CCn1c(/N=C/c2ccccc2O)nc2ccccc21`, the inhibition is reported as -0.93% (inactive). With `CCN1CCSc2ccc(C(=O)NCc3ccc(OC(C)C)cc3)cc21` the inhibition was -2.46% (inactive). In the case of `COc1ccc(NC(=O)CNCCC2=CCCCC2)cc1`, the inhibition is reported as -8.03% (inactive). In the case of `O=C(CNCCC1=CCCCC1)Nc1ccccc1N1CCCCCC1`, the inhibition is reported as 5.47% (inactive). For `O=S1(=O)NC(=NCCc2ccccn2)c2ccccc21`, the inhibition was -5.57% (inactive). In the case of `Clc1ccc2ccc3cccnc3c2n1`, the inhibition is reported as 2.67% (inactive). In the case of `Cc1ccc2c(c1)-c1ccccc1S(=O)(=O)N2`, the inhibition is reported as -6.75% (inactive). For `Cc1ccc2ccc3cccnc3c2n1`, the inhibition was 2.32% (inactive). With `CCC(C)c1ccccc1N1CC(C(=O)Nc2cc(S(=O)(=O)N3CCOCC3)ccc2OC)CC1=O` (stereo not given) the inhibition was 1.56% (inactive). In the case of `CSc1ccc(C2NC(=O)CCC2[N+](=O)[O-])cc1` (stereo not given), the inhibition is reported as 9.78% (inactive). For `Cc1c(C(=O)N2CCN(C(=O)c3ccco3)CC2)oc2c(Cl)cccc12`, the inhibition was 5.99% (inactive). With `Cc1ccc(C(=O)O/N=C/C2=C(Cl)c3ccccc3CC2)cc1` the inhibition was 3.65% (inactive). For `O=C(O/N=C/C1=C(Cl)c2ccccc2CC1)c1ccc(F)cc1`, the inhibition was -1% (inactive). With `CCC(C)NCCOc1cc(C)cc(C)c1C` (stereo not given) the inhibition was 10.5% (inactive). In the case of `CCOC(=O)c1c(C)[nH]c(C)c1S(=O)(=O)N1c2ccccc2CC1C` (stereo not given), the inhibition is reported as -32.7% (inactive). With `CCOc1ccccc1N1C(=O)NC(=O)C(CCc2ccncc2)(CCc2ccncc2)C1=O` the inhibition was -6.46% (inactive). With `COC(=O)CSC1=NS(=O)(=O)c2ccccc21` the inhibition was -2.6% (inactive). With `CCc1cccc(NC(=O)CSc2nc3c(c(=O)[nH]2)CCCC3)c1` the inhibition was 8.6% (inactive). In the case of `CN1CCN(/N=C/c2cccc(Cl)c2Cl)CC1`, the inhibition is reported as 0.18% (inactive). With `CN1CCN(/N=C/c2ccc(-c3ccccc3)cc2)CC1` the inhibition was 1.69% (inactive). With `CCC(C)(C)NC(=O)C(c1ccc(OC)cc1)N(C(=O)CCC(=O)Nc1cc(C)on1)c1cccc(OC)c1` (stereo not given) the inhibition was 1.27% (inactive). For `O=C(NNC(=O)c1nn(-c2ccc(F)cc2)ccc1=O)c1ccc(Cl)cc1`, the inhibition was 1.15% (inactive). In the case of `CC1(CC(=O)N/N=C/c2cc3c(cc2Br)OCO3)OCCO1`, the inhibition is reported as 5.58% (inactive). With `CC1(CC(=O)N/N=C/c2cc(Br)c(O)cc2O)OCCO1` the inhibition was -8.89% (inactive). With `CCN(C1CCCCC1)S(=O)(=O)c1c(C)n(C)c(=O)n(C)c1=O` the inhibition was -2.91% (inactive). In the case of `Cc1cc(C)c(NC(=O)c2cn3c4c(c(N5CCN(C)CC5)c(F)cc4c2=O)OCC3C)c(C)c1` (stereo not given), the inhibition is reported as 1.68% (inactive). With `CCOC(=O)c1cnc2cc(F)c(F)cc2c1N1CCN(C)CC1` the inhibition was -5.38% (inactive). For `CCOc1ccc(NC(=O)c2ccc(NC(=O)c3cn4c5c(c(N6CCN(C)CC6)c(F)cc5c3=O)OCC4C)cc2)cc1` (stereo not given), the inhibition was -0.94% (inactive). With `Cc1c(-n2cc(C(=O)O)c(=O)c3cc(F)c(N4CCCC4)c(F)c32)c(=O)n(-c2ccccc2)n1C` the inhibition was -2.73% (inactive). With `CCOC(=O)C1CN(c2cc3c(cc2F)c(=O)c(C(=O)O)cn3CC)OC1C(=O)OCC` (stereo not given) the inhibition was -4.02% (inactive). In the case of `CCn1cc(C(=O)O)c(=O)c2cc(F)c(N/N=C/c3ccccc3)cc21`, the inhibition is reported as -3.82% (inactive). In the case of `O=C(Nc1cccc(F)c1)OC(CN1CCCCC1)C(F)(F)F` (stereo not given), the inhibition is reported as 6.26% (inactive). In the case of `CC1(C)Cc2c(cnn2-c2ccc(F)cc2)C(NC(=O)CN2CCCCC2=O)C1` (stereo not given), the inhibition is reported as -4.07% (inactive). With `CCCNC(=S)N1CCN(C)CC1` the inhibition was -12.9% (inactive). For `CCOC(=O)c1ccc(Nc2nnc(C(C)(C)C)c(=O)[nH]2)cc1`, the inhibition was -2.27% (inactive). For `Cc1ccc(C(=O)CSc2nnc(C(C)C)n2C)cc1C`, the inhibition was -9.07% (inactive). With `O=C(c1ccc2nc(Cc3ccccc3F)oc2c1)N1CCCC1` the inhibition was -15.9% (inactive). For `C/C(=N\OC(=O)c1c(-c2ccccc2Cl)noc1C)c1nccs1`, the inhibition was -7.14% (inactive). For `COCCn1c(N)c(N(Cc2ccccc2)C(=O)c2oc3ccccc3c2C)c(=O)[nH]c1=O`, the inhibition was -2.04% (inactive). With `CCOc1ccccc1N1CCN(C(=S)NCc2ccco2)CC1` the inhibition was -6.16% (inactive).

Reference: PubChem BioAssay AID1850 (Southern Research Specialized Biocontainment Screening …, 2009)
